The campaign covered roughly 320,000 compounds. About 1,000 (0.31%) were called active. The entries come from a sample that favours actives as a whole. Values without a mark were called inactive.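 How the source made its calls: active means activation above the mean of all tested compounds plus 3 SD, cutoff set per screening run (cut at about 20% in these data); inactive means the rest.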
biological target: Oxytocin receptor (Homo sapiens) (UniProt P30559); assay: oxytocin receptor activation by calcium flux – fluorescence, CHO-OTR cells, Fluo-8 calcium, primary screen (AID 2435); conditions: Fluo-8 calcium fluorescence, at 3 µM, stronger effect = higher value, normalized: DMSO 0%, oxytocin 100%;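 further: peak over basal fluorescence ratio from a 100 s FLIPR kinetic read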
Sequence (P30559 whole entry, looked up): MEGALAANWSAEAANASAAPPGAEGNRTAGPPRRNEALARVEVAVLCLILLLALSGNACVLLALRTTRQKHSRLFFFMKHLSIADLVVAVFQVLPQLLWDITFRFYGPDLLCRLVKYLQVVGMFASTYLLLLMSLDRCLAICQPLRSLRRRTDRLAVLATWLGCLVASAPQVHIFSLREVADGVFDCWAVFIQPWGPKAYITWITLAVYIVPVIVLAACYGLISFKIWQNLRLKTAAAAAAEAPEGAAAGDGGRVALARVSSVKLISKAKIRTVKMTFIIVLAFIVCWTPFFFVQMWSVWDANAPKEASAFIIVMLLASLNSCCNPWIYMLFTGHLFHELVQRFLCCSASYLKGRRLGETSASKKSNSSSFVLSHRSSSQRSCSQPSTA

**Q.** How did the activation turn out when COC(=O)C1(S(=O)(=O)C2(C(=O)OC)CCCC2)CCCC1 was run?
**A.** -0.45%

**Q.** For CC(O)CNCCOc1cccc(Oc2ccccc2)c1 (stereo not given), which activation is on record?
**A.** 2.15%

**Q.** CCc1ccc(-c2nn(-c3ccccc3C)cc2C(=O)N2CCN(C3CCS(=O)(=O)C3)CC2)cc1 (stereo not given) was tested. Which activation did it give?
**A.** 2.09%

**Q.** For Cc1cc(C)cc(OCC(=O)NC(C)c2ccccc2)c1 (stereo not given), which activation is on record?
**A.** -2.21%

**Q.** Oc1ccc2ccc3cccc[n+]3c2c1 was tested. Which activation did it give?
**A.** 65.3% (active)

**Q.** With Fc1ccc(NC(=S)N2CCc3[nH]c4ccccc4c3C2)cc1 as the compound, how does the activation read?
**A.** 4.05%

**Q.** How did the activation turn out when CCOc1ccc(C2=CC(c3ccccc3)n3ncnc3N2)cc1 (stereo not given) was run?
**A.** -2.25%

**Q.** With C=CCSc1nc(N)cc(=O)[nH]1 as the compound, how does the activation read?
**A.** 0.06%

**Q.** How did the activation turn out when Cc1ccc(OS(=O)Nc2cccc3nccnc23)cc1 (stereo not given) was run?
**A.** 0.23%

**Q.** Which activation does the source give for CC1CCN(c2c(NCc3ccc(C(=O)NCc4ccccc4)cc3)c(=O)c2=O)CC1 here?
**A.** 0.21%

**Q.** With CCOc1ccc(S(=O)(=O)Nc2ccc(S(=O)(=O)Nc3cc(OC)ccc3OC)cc2)cc1 as the compound, how does the activation read?
**A.** 5.31%

**Q.** For COc1cc(C(=O)NC2CCN(C)CC2)ccc1Nc1ncc2c(n1)N(C1CCC(O)CC1)CCC(=O)N2C (stereo not given), which activation is on record?
**A.** 0.79%

**Q.** With O=C(CCc1ccccc1)Nc1ncc([N+](=O)[O-])s1 as the compound, how does the activation read?
**A.** 12.4%

**Q.** CN(C)CCCN(C(=O)c1ccc(S(=O)(=O)N2CCCCCC2)cc1)c1nc2ccc(Br)cc2s1 was tested. Which activation did it give?
**A.** 20.8% (active)

**Q.** For Cc1oc2nc(SCC(=O)Nc3ccc(S(N)(=O)=O)cc3)nc(NC(=O)c3ccccc3)c2c1C, which activation is on record?
**A.** 0.48%

**Q.** Which activation does the source give for COCCn1c(=O)[nH]c(=O)c2cc(C(=O)c3cc(OC)ccc3O)cnc21 here?
**A.** -0.31%

**Q.** With O=C(CSc1ncnc2sccc12)N1CCN(C(=O)c2cccs2)CC1 as the compound, how does the activation read?
**A.** 1.17%

**Q.** With COc1cccc(CNC(=O)c2nnn(CC(=O)Nc3cc(Cl)ccc3C)c2N)c1 as the compound, how does the activation read?
**A.** 2.37%

**Q.** For CCOc1ccc(N(C(=O)c2snc(C(N)=O)c2N)C(C(=O)NCC2CCCO2)c2c[nH]c3ccccc23)cc1 (stereo not given), which activation is on record?
**A.** 1.87%

**Q.** For O=C(CSc1nc2[nH]ncc2c(=O)[nH]1)Nc1ccc(F)cc1, which activation is on record?
**A.** 0.71%

**Q.** For Cc1nn(C)cc1C(=O)c1ccccc1, which activation is on record?
**A.** -1.25%

**Q.** How did the activation turn out when COc1ccc(S(=O)(=O)N(C)CC(=O)N2CCCC2)cc1 was run?
**A.** 1.27%

**Q.** Which activation does the source give for Cc1cc2nc3c(=O)n(Cc4ccccc4)c(=O)[nH]c3nc2cc1N here?
**A.** 52.9% (active)

**Q.** With COc1ccc(C(=O)NC(=S)NNC(=O)c2c(-c3ccccc3)noc2C)cc1 as the compound, how does the activation read?
**A.** 46.7% (active)

**Q.** With Cc1cccc(OCCC(=O)Nc2cc(S(=O)(=O)N3CCCCC3)ccc2N2CCOCC2)c1 as the compound, how does the activation read?
**A.** -0.97%

**Q.** With Cc1ccc(OCC(=O)NCCCNC(=O)c2ccco2)cc1C as the compound, how does the activation read?
**A.** 0.98%

**Q.** How did the activation turn out when Cc1cc(NC(=O)CCN2CCN(Cc3ccccc3)CC2)ccc1Br was run?
**A.** 23.2% (active)

**Q.** CC1(C)CC[C@]2(C(=O)O)CC[C@]3(C)C(=CCC4[C@@]5(C)CC[C@H](O)C(C)(C)C5[C@H](O)C[C@]43C)[C@@H]2C1 (stereo not given in full) was tested. Which activation did it give?
**A.** 2.18%

**Q.** Which activation does the source give for Cc1cc(S(=O)(=O)c2cc3ccc(O)c(C)c3oc2=O)ccc1F here?
**A.** 20.6% (active)

**Q.** CCOC(=O)CC1C(=O)NCCN1c1nc2c(C)cccn2c(=O)c1/C=C1\SC(=S)N(C(C)CC)C1=O (stereo not given) was tested. Which activation did it give?
**A.** 23.3% (active)

**Q.** How did the activation turn out when CCN(CC)c1ccc(C(=O)Nn2c(C)nc3ccccc3c2=O)cc1 was run?
**A.** 3.66%

**Q.** Which activation does the source give for NC(=O)C1CCN(C(=O)c2cn(-c3ccccc3)nc2-c2cccnc2)CC1 here?
**A.** 1.05%

**Q.** With COc1cc(OC)c(-n2cc(-c3ccc(Cl)cc3)[nH]c2=O)cc1Cl as the compound, how does the activation read?
**A.** 42.2% (active)

**Q.** Which activation does the source give for CN(CC(=O)NCc1ccc(Cl)cc1)S(=O)(=O)c1cccs1 here?
**A.** 0.76%

**Q.** CC(=O)c1ccc(NC(=O)c2sc3nc4n(c(=O)c3c2C)CCCCC4)cc1 was tested. Which activation did it give?
**A.** 7.14%

**Q.** For COCCC(=O)Nc1ccc2c(c1)CN(C(=O)CCOC)CC2, which activation is on record?
**A.** 0.4%

**Q.** For CC1=CC=CC2=N/C(=N\S(=O)(=O)c3ccc(F)cc3F)c3ccccc3CN12, which activation is on record?
**A.** -2.27%

**Q.** How did the activation turn out when COc1ccc(C(=O)NC(=S)NC2CCCCC2)cc1 was run?
**A.** -1.13%

**Q.** Which activation does the source give for CC1(C)CC[C@@]2(C(=O)O)C(C1)C1=CCC3[C@@]4(C)CC[C@H](O)C(C)(C)C4CC[C@@]3(C)[C@]1(C)C[C@H]2O (stereo not given in full) here?
**A.** 30.7% (active)

**Q.** How did the activation turn out when c1ccc(C2CNCc3c2ccc2ccccc32)cc1 (stereo not given) was run?
**A.** 22.4% (active)

**Q.** How did the activation turn out when Cc1ccc(-c2nn(-c3ccccc3)cc2C(=O)NC2CCC(O)CC2)cc1 (stereo not given) was run?
**A.** 0.66%

**Q.** For O=C(CN1C(=O)NC2(CCCCC2)C1=O)NCCc1c[nH]c2ccccc12, which activation is on record?
**A.** 0.26%

**Q.** For CCOc1ccc(C)cc1S(=O)(=O)NC1CCCCCC1, which activation is on record?
**A.** -1.02%

**Q.** Which activation does the source give for O=C(C1CCCO1)N(Cc1ccccc1)c1ccccc1 (stereo not given) here?
**A.** -1.09%

**Q.** Cc1nc(C(=O)Nc2ccc(Cl)cc2)sc1C1(C)CC(c2ccccc2)=NO1 (stereo not given) was tested. Which activation did it give?
**A.** 0.47%

**Q.** How did the activation turn out when COc1ccccc1OCCNCC(O)COc1cccc2[nH]c3ccccc3c12 (stereo not given) was run?
**A.** 20.7% (active)

**Q.** With CCOc1cc(-c2cc(-c3ccc(NC(C)=O)cc3)nc(N)c2C#N)ccc1O as the compound, how does the activation read?
**A.** 1.58%

**Q.** Which activation does the source give for CC1(C)C2CC[C@]3(C)C(CC=C4[C@@H]5C[C@@](C)(CO)CC[C@]5(C(=O)O)CC[C@]43C)[C@@]2(C)CC[C@@H]1O (stereo not given in full) here?
**A.** 0.42%

**Q.** With COc1ccc(C(=O)NNC(=S)NC(=O)c2ccccc2[N+](=O)[O-])cc1 as the compound, how does the activation read?
**A.** -2.16%

**Q.** CCC(C(=O)Nc1ccc2c(c1)OCCO2)c1ccccc1 (stereo not given) was tested. Which activation did it give?
**A.** 0.44%

**Q.** With Cc1cc2nc3n(c2cc1C)CC1CC(C(=O)NCCC(C)C)N(C)C31 (stereo not given) as the compound, how does the activation read?
**A.** 0.52%

**Q.** With CC(C)(c1ccccc1)c1ccc(OCCN2CCCC2)cc1 as the compound, how does the activation read?
**A.** 16%

**Q.** COc1ccc(Cl)cc1NC(=O)NCC1CCN(Cc2ccccc2F)CC1 was tested. Which activation did it give?
**A.** 19.8% (active)

**Q.** O=C(CSc1nc2ncccc2[nH]1)Nc1ccc2c(c1)OCCO2 was tested. Which activation did it give?
**A.** -2.32%

**Q.** For O=S(=O)(NCCOc1cccc2cccnc12)c1ccc(F)cc1, which activation is on record?
**A.** 3.57%

Reference: PubChem BioAssay AID2435 (The Scripps Research Institute Molecular Screening Center, 2010)
